# Active and inactive are the calls of the source. The rule behind the calls is not given here. Where a SMILES comes first, the peptide text is derived from it. [ ]: non-standard residue; d: D form. The star is where a group is joined. ξ: configuration not given here. Piv = CC(C)(C)C(=O)*; ξNva = CCCC(N)C(=O)O
# Molecular target: Pantothenate synthetase (Mycobacterium tuberculosis (strain ATCC 25618 / H37Rv)) (UniProt P9WIL5)
# Experiment: Recombinant Mtb pantothenate synthetase (PanC) inhibitors, coupled enzyme, confirmatory (AID 375);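 note: 0% = full reaction with vehicle and 100% = no enzyme background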
# Details: coupled enzyme assay; at 10 µM, stronger effect = higher value
# Pantothenate synthetase (Mycobacterium tuberculosis (strain ATCC 25618 / H37Rv)), sequence (P9WIL5 whole entry, looked up): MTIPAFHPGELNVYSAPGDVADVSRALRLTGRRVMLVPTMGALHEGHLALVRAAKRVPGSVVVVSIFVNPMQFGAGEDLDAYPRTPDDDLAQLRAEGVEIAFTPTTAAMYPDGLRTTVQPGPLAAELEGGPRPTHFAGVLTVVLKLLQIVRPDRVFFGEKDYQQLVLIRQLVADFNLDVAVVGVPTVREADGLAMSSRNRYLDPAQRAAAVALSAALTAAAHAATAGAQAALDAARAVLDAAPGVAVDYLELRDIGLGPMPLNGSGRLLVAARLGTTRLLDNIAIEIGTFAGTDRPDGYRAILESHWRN
row,Structure (SMILES),inhibition
1,CN1CCN(C(=O)NC2CCCN2S(=O)(=O)c2ccc(Cl)cc2)CC1 (configuration not stated),0% (inactive)
2,CCCCn1c(CNC(=O)CCC)nc2ccccc21,4% (inactive)
3,COc1ccc(-c2cc3c(=O)n(CC(=O)NC4CCN(Cc5ccccc5)CC4)ncn3n2)cc1,1% (inactive)
4,CCCCOCP(=O)(CCCC)COCCCC,1% (inactive)
5,COc1ccccc1C(=O)N1CCCC(c2nc(-c3cc(OC)c(OC)c(OC)c3)no2)C1 (configuration not stated),0% (inactive)
6,O=C(NCc1ccccn1)C(C(=O)c1ccc(F)cc1)n1ccccc1=O (configuration not stated),5% (inactive)
7,CCCC(NC(=O)CNC(=O)C(C)(C)C)C(=O)O (stereo not drawn) (Piv-Gly-[ξNva]-OH),0% (inactive)
8,CCOc1ccc(-c2nnc(N(CC)C(=O)C3CCC3)s2)cc1,11% (inactive)
9,CN1C(=O)C(O)(CC(=O)c2ccc3c(c2)OCO3)c2ccccc21 (configuration not stated),0% (inactive)
10,COc1ccc(S(=O)(=O)N2CCCC2C(=O)Nc2ccc(C)cc2)cc1 (configuration not stated),0% (inactive)
11,COc1cccc(CNC(=O)C2CCN(C(=O)N(C)C)CC2)c1,2% (inactive)
12,CCOC(=O)CN1CC23C=CC(O2)C(C(=O)NCc2ccc(F)cc2)C3C1=O (configuration not stated),0% (inactive)
13,CC(c1ccco1)N(C(=O)COc1ccc(Cl)cc1Cl)c1ccccn1 (configuration not stated),4% (inactive)
14,Cc1cccc(Nc2nc(N)nc(CN3CCC(C(N)=O)CC3)n2)c1C,0% (inactive)
15,CCCCN=CC1=C(O)C(C(=O)OC)C(C)(C)CC1=O (configuration not stated),0% (inactive)
16,O=C(CCn1c(=O)oc2ccccc21)N1CCCCCC1,0% (inactive)
17,CN(C)Cc1cn(CCC(=O)O)c2ccccc12,1% (inactive)

# From PubChem BioAssay
